The structures appear in SMILES notation. Inconclusive results are not listed. Activity calls are given as the source filed them. Rule for the calls, unless noted: active = hit-call score of the fitted dose curve at least 0.9, where 1 is the maximum; inactive = score below 0.9.

Experiment [1] can be described thus: ATG_RORE_CIS: Attagene CIS-FACTORIAL HepG2 Assay for human RAR-related Orphan Receptor Element (RORE) (AID 2282959). The settings on record: HepG2 Attagene cis-factorial RORE reporter, mRNA; actives raise or lower the signal. The gist of the method:
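Measured here: transcript induction of a cis-regulated reporter in HepG2 cells transiently transfected via FuGene 6. After 24 h, RNA was processed by RT-PCR and fluorescent capillary electrophoresis; DMSO defined baseline activity.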

The nature of experiment [2]: ATG_Sox_CIS: Attagene CIS-FACTORIAL HepG2 Assay for human SRY-box transcription factor (SOX) (AID 2282960). The settings on record: HepG2 Attagene cis-factorial SOX reporter, mRNA; actives raise or lower the signal. The gist of the method:
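Using transiently transfected HepG2 cells, reporter transcription driven by cis elements was assessed 24 h after dosing. Signal was fluorescence of capillary-separated RT-PCR products, with DMSO defining baseline activity.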

The target in experiment [3] is Transcription factor Sp1 (Homo sapiens) (UniProt P08047). Nature of the experiment: ATG_Sp1_CIS: Attagene CIS-FACTORIAL HepG2 Assay for human Specificity Protein 1 (Sp1) (AID 2282961). The settings on record: HepG2 Sp1 cis-reporter transcription, actives raise or lower the signal. The gist of the method:
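After transient transfection of HepG2 cells with cis-promoter reporter units and 24 h chemical treatment, reporter transcripts were quantified by RT-PCR and capillary electrophoresis fluorescence. Gain- and loss-of-signal fitted against DMSO.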

The nature of experiment [4]: ATG_SREBP_CIS: Attagene CIS-FACTORIAL HepG2 Assay for human Sterol Regulatory Element Binding (SREBP) (AID 2282962). The settings on record: HepG2 Attagene cis-factorial SREBP reporter, mRNA; actives raise or lower the signal. The gist of the method: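 Twenty-four hours after chemical dosing of transfected HepG2 cultures, reporter RNA was converted to cDNA, amplified, end-labelled with 6-FAM and resolved by capillary electrophoresis. Responses were fitted relative to DMSO.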

The target in experiment [5] is Signal transducer and activator of transcription 3 (Homo sapiens) (UniProt P40763). The experiment can be described thus: ATG_STAT3_CIS: Attagene CIS-FACTORIAL HepG2 Assay for human Signal Transducer and Activator of Transcription 3 (STAT3) (AID 2282963). Particulars: HepG2, Attagene cis-factorial STAT3 reporter transcription; actives raise or lower the signal. The gist of the method: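 Endogenous STAT3-responsive cis-element activity was read in transiently transfected HepG2 cells after 24 h treatment. Reporter transcripts were quantified via RT-PCR and capillary electrophoresis, with DMSO as negative control and bidirectional curve fitting.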
Sequence of Signal transducer and activator of transcription 3 (Homo sapiens) (P40763 whole entry, looked up): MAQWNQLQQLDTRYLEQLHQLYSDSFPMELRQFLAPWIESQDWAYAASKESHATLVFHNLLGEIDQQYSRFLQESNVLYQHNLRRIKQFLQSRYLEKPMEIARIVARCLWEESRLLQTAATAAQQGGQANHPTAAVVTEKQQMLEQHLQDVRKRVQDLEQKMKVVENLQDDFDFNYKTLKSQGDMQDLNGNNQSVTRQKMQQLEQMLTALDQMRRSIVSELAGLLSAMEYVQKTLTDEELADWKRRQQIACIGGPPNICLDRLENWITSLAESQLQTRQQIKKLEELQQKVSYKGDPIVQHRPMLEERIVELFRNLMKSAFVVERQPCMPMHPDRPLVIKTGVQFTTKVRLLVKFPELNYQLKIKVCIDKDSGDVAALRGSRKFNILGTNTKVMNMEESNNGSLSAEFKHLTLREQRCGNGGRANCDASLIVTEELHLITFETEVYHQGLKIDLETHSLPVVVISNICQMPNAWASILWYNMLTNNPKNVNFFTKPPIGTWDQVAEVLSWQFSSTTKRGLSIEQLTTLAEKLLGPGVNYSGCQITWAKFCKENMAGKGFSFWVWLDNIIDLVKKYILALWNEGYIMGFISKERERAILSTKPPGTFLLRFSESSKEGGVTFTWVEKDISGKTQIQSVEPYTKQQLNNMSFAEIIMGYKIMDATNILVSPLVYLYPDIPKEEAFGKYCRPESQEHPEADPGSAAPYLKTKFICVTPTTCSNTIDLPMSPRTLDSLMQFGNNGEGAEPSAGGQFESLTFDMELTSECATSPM

Experiment [6] in a line: ATG_TA_CIS: Attagene CIS-FACTORIAL HepG2 Assay for human TA Basal Promoter (AID 2282964). Particulars: HepG2 Attagene CIS-factorial TA basal promoter reporter; actives raise or lower the signal. The gist of the method: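 Multiplexed mRNA reporter assay, HepG2, 24 h. Reporter cDNA amplified, 6-FAM primer-extended, HpaI-cut, CE-sized; DMSO = negative control and baseline.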

The nature of experiment [7]: ATG_TCF_b_cat_CIS: Attagene CIS-FACTORIAL HepG2 Assay for human T-Cell-Factor with beta-catenin (TCF/b-cat) (AID 2282965). The settings on record: HepG2 TCF/beta-catenin cis-reporter transcription, actives raise or lower the signal. The gist of the method: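 Endogenous TCF/LEF activity read as reporter transcript level via RT-PCR and capillary electrophoresis fluorescence in transfected HepG2, 24 h exposure; gain or loss of signal fitted against DMSO controls.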

Experiment [8] is described as follows: ATG_TAL_CIS: Attagene CIS-FACTORIAL HepG2 Assay for human TAL Basal Promoter (AID 2282966).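 Note: background control endpoint measuring basal TAL promoter reporter mRNA not a specific factor.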 Particulars: HepG2 Attagene cis-factorial TAL promoter reporter; actives raise or lower the signal. The method in brief: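 HepG2 cells transiently transfected with multiplexed cis-promoter reporter units, dosed 24 h. Reporter mRNA quantified by RT-PCR, 6-FAM labelling, HpaI digestion and capillary electrophoresis; TAL basal promoter serves as background control, fitted bidirectionally versus DMSO.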

Experiment [9] can be described thus: ATG_TGFb_CIS: Attagene CIS-FACTORIAL HepG2 Assay for human Transforming Growth Factor (TGF) (AID 2282967). The settings on record: HepG2 Attagene CIS TGFb reporter, mRNA transcription; actives raise or lower the signal. The method in brief: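 Transcript-level reporter readout: HepG2 transfectants, 24 h exposure, RNA to cDNA, reporter-specific PCR, fluorescent primer extension, capillary sizing against ROX standards. Gain- or loss-of-signal relative to DMSO.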

Experiment [10] is described as follows: ATG_VDRE_CIS: Attagene CIS-FACTORIAL HepG2 Assay for human Vitamin D Receptor Element (VDRE) (AID 2282968). The settings on record: HepG2 VDRE cis-reporter transcription, actives raise or lower the signal. The gist of the method:
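Reporter mRNA induction, quantified by capillary electrophoresis of fluorescently labelled RT-PCR products, was read 24 h after dosing HepG2 cells carrying transiently transfected cis-regulated reporter units; gain or loss relative to DMSO.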

Experiment [11] deals with X-box-binding protein 1 (Homo sapiens) (UniProt P17861). The experiment can be described thus: ATG_Xbp1_CIS: Attagene CIS-FACTORIAL HepG2 Assay for human X-box Binding Protein 1 (XBP1) (AID 2282972). Particulars: HepG2 XBP1 cis-element reporter, Attagene multiplex; actives raise or lower the signal. The gist of the method:
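After a 24-hour chemical exposure of HepG2 cells carrying cis-regulated reporters, reporter mRNA levels are assessed. Quantification uses RT-PCR, 6-FAM labelling and capillary electrophoresis. Gain- or loss-of-signal is fitted against DMSO.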

Experiment [12] in a line: ATG_M_19_TRANS: Attagene TRANS-FACTORIAL HepG2 Assay for M19 Transcription Factor (Internal Marker) (AID 2282974; active = hit-call score of the fitted dose curve at least 0.9, where 1 is the maximum). The settings on record: HepG2 Attagene TRANS-FACTORIAL M19 internal marker reporter. The gist of the method: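 Gain-of-signal in reporter mRNA, relative to DMSO, was scored from capillary electrophoresis fluorescence. HepG2 cells carried transiently transfected multiple reporter transcription units and were incubated with test chemicals for 24 h.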

Experiment [13] can be described thus: ATG_GAL4_TRANS: Attagene TRANS-FACTORIAL HepG2 Assay for GAL4 (Internal Marker) (AID 2282976; active = hit-call score of the fitted dose curve at least 0.9, where 1 is the maximum). The settings on record: HepG2 Attagene TRANS GAL4 internal marker reporter. The gist of the method:
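Background-control readout: GAL4-UAS reporter transcript in transiently transfected HepG2 cells after 24 h compound exposure. Measured by RT-PCR, 6-FAM primer extension, HpaI digest and capillary electrophoresis; gain-of-signal fit versus DMSO.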

Experiment [14] concerns the target Estrogen-related receptor gamma (Homo sapiens) (UniProt P62508). The experiment can be described thus: ATG_ERRg_TRANS: Attagene TRANS-FACTORIAL HepG2 Assay for human Estrogen-Related Receptor gamma (ERRg) (AID 2282977; active = hit-call score of the fitted dose curve at least 0.9, where 1 is the maximum;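 note: hits increase reporter signal over DMSO so potencies reflect activators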). Particulars: HepG2 Attagene TRANS reporter, ERRg transactivation. The method in brief: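 HepG2 cells transiently transfected with multiplexed GAL4-UAS reporter units driven by chimeric NR-Gal4 proteins; 24 h exposure. Reporter mRNA quantified by RT-PCR, fluorescent labelling, HpaI digestion and capillary electrophoresis; gain of signal vs DMSO.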

The target in experiment [15] is Glucocorticoid receptor (Homo sapiens) (UniProt P04150). Nature of the experiment: ATG_GR_TRANS: Attagene TRANS-FACTORIAL HepG2 Assay for human Glucocorticoid Receptor (GR) (AID 2282978; active = hit-call score of the fitted dose curve at least 0.9, where 1 is the maximum;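 note: activators score as hits since higher reporter transcript over DMSO is fitted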). The settings on record: HepG2 Attagene TRANS GR reporter, mRNA transcription. The gist of the method: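 HepG2 transient transfection, multiple reporter units, GAL4-UAS under NR-GAL4 chimera control. 24 h treatment. Reporter mRNA by RT-PCR/CE fluorescence, DMSO as negative control.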
Sequence of Glucocorticoid receptor (Homo sapiens) (P04150 whole entry, looked up, the tested form may be a part): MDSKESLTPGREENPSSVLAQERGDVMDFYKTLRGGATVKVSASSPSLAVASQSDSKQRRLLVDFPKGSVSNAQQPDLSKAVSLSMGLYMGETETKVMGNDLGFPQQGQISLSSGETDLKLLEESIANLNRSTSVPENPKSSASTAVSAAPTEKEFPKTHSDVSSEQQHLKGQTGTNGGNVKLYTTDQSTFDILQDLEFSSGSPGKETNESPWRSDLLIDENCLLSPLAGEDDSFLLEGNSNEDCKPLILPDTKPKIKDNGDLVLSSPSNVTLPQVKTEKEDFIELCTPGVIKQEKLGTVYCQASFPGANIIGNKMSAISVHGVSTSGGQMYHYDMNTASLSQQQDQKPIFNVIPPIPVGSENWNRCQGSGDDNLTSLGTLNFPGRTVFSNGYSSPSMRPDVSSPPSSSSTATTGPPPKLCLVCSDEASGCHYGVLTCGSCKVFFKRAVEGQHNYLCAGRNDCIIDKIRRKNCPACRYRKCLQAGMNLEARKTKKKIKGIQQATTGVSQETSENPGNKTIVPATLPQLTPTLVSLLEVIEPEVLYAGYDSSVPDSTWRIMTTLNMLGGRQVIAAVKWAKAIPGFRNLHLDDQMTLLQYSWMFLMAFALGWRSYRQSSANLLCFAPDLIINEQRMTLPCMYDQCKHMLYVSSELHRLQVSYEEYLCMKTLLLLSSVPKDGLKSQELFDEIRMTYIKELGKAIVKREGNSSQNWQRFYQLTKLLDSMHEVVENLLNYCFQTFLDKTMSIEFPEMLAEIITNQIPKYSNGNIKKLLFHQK

The target in experiment [16] is Bile acid receptor (Homo sapiens) (UniProt Q96RI1). Nature of the experiment: ATG_FXR_TRANS: Attagene TRANS-FACTORIAL HepG2 Assay for Farnesoid X Receptor (FXR) (AID 2282979; active = hit-call score of the fitted dose curve at least 0.9, where 1 is the maximum;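 note: hits raise reporter mRNA above DMSO so AC50 marks FXR activation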). The settings on record: HepG2 Attagene TRANS FXR-GAL4 reporter transcription. The gist of the method: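 HepG2 cells were transiently transfected with GAL4-UAS reporters driven by chimeric NR-Gal4 proteins and dosed for 24 h. Reporter mRNA was quantified by RT-PCR, fluorescent labelling, HpaI digestion and capillary electrophoresis, with gain of signal scored versus DMSO.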
Sequence of Bile acid receptor (Homo sapiens) (Q96RI1 whole entry, looked up, the tested form may be a part): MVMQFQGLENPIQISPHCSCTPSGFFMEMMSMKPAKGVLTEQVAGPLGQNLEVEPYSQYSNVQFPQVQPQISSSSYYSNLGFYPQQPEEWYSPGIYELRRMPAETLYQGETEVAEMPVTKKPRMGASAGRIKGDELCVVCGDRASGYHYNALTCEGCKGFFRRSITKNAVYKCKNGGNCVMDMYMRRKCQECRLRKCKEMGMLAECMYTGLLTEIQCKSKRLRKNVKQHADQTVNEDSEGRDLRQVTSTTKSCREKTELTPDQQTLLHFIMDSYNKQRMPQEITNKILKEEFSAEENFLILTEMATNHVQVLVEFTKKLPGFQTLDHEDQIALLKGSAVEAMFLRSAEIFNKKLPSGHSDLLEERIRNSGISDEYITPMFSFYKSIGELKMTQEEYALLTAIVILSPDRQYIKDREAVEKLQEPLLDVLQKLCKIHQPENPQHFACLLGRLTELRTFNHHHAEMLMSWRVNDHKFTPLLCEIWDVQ

Experiment [17] has as its target Nuclear receptor subfamily 1 group I member 3 (Homo sapiens) (UniProt Q14994). The experiment can be described thus: ATG_CAR_TRANS: Attagene TRANS-FACTORIAL HepG2 Assay for human Constitutive Androstane Receptor (CAR) (AID 2282969; active = hit-call score of the fitted dose curve at least 0.9, where 1 is the maximum;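 note: activators raise reporter mRNA above DMSO so AC50 marks induction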). Particulars: HepG2 Attagene TRANS-FACTORIAL CAR reporter. The gist of the method:
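Readout is reporter mRNA induction, quantified by fluorescent primer extension and capillary electrophoresis after RT-PCR. Cells were HepG2 transiently carrying chimeric NR-Gal4 constructs with GAL4-UAS reporters, treated for 24 h; activity scored upward from DMSO.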

Experiment [18] deals with Estrogen receptor (Homo sapiens) (UniProt P03372). The experiment can be described thus: ATG_ERa_TRANS: Attagene TRANS-FACTORIAL HepG2 Assay for human Estrogen Receptor alpha (ERa) (AID 2282970; active = hit-call score of the fitted dose curve at least 0.9, where 1 is the maximum). The settings on record: HepG2 Attagene TRANS ERa GAL4 reporter, mRNA. The method in brief: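 HepG2 cells transiently transfected with multiplexed GAL4-UAS reporter units read out chimeric NR-Gal4 activity. After 24 h compound exposure, reporter mRNA was quantified by RT-PCR, 6-FAM labeling, HpaI digestion and capillary electrophoresis, relative to DMSO.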
Sequence of Estrogen receptor (Homo sapiens) (P03372 whole entry, looked up, the tested form may be a part): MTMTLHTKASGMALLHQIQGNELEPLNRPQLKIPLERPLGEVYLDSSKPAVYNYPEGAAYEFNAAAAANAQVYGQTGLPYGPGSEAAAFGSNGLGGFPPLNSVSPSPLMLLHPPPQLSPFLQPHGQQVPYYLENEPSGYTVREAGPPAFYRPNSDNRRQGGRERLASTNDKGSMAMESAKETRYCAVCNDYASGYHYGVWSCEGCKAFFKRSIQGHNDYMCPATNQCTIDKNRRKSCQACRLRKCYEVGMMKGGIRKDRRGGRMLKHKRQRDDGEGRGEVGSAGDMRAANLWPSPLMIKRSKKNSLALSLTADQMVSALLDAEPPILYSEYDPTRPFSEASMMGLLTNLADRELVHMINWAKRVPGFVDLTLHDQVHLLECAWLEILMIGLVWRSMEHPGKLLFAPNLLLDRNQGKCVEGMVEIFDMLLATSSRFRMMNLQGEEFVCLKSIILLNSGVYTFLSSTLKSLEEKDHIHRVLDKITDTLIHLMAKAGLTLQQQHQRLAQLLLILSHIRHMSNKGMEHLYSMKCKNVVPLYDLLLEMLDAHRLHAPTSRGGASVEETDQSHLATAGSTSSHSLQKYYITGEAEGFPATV

The target in experiment [19] is Steroid hormone receptor ERR1 (Homo sapiens) (UniProt P11474). Nature of the experiment: ATG_ERRa_TRANS: Attagene TRANS-FACTORIAL HepG2 Assay for human Estrogen-Related Receptor alpha (ERRa) (AID 2282971; active = hit-call score of the fitted dose curve at least 0.9, where 1 is the maximum). The settings on record: HepG2 Attagene TRANS reporter, ERRa transactivation. The method in brief: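 HepG2 cells transiently transfected with GAL4-UAS reporter units and chimeric NR-Gal4 constructs; after 24 hour compound incubation, reporter mRNA quantified by RT-PCR, fluorescent labelling and capillary electrophoresis, gain of signal versus DMSO.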
Sequence of Steroid hormone receptor ERR1 (Homo sapiens) (P11474 whole entry, looked up, the tested form may be a part): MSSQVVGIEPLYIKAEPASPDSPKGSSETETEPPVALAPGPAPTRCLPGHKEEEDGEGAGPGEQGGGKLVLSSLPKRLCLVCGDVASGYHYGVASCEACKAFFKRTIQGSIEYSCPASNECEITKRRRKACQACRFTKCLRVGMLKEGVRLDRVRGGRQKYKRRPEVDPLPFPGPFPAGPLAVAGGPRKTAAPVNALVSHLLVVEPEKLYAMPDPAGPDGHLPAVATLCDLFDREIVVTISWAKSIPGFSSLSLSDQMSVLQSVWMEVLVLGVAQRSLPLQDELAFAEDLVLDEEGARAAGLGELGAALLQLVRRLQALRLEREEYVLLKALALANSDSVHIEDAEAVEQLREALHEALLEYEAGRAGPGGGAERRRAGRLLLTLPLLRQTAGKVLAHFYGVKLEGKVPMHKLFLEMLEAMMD

Sequence of X-box-binding protein 1 (Homo sapiens) (P17861 whole entry, looked up): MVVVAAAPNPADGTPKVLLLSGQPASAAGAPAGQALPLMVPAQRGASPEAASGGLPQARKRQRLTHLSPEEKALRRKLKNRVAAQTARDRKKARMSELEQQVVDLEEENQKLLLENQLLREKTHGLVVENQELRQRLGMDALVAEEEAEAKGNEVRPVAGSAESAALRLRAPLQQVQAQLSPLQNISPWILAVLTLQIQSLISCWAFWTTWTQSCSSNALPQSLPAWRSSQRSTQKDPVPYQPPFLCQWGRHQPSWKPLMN
Sequence of Transcription factor Sp1 (Homo sapiens) (P08047 whole entry, looked up): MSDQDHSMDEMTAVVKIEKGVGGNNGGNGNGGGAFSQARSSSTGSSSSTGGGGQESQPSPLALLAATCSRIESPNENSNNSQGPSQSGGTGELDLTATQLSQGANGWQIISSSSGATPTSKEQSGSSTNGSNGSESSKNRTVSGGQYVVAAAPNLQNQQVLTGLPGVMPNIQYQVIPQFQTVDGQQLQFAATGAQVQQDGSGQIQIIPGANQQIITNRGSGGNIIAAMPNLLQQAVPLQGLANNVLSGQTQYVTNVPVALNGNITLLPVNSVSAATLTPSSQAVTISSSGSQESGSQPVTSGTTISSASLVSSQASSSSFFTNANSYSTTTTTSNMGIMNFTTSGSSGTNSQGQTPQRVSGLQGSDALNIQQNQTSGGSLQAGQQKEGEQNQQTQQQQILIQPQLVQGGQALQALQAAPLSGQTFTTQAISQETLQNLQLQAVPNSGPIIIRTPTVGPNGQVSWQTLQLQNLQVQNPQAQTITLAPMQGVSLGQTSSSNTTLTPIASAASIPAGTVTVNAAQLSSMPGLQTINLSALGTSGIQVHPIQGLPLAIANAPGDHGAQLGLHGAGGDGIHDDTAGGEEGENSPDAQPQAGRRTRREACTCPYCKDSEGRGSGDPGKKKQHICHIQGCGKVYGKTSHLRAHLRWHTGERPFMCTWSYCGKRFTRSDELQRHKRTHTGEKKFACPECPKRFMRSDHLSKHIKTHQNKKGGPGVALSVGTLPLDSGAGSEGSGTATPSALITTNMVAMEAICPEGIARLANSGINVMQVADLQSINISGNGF
Sequence of Estrogen-related receptor gamma (Homo sapiens) (P62508 whole entry, looked up, the tested form may be a part): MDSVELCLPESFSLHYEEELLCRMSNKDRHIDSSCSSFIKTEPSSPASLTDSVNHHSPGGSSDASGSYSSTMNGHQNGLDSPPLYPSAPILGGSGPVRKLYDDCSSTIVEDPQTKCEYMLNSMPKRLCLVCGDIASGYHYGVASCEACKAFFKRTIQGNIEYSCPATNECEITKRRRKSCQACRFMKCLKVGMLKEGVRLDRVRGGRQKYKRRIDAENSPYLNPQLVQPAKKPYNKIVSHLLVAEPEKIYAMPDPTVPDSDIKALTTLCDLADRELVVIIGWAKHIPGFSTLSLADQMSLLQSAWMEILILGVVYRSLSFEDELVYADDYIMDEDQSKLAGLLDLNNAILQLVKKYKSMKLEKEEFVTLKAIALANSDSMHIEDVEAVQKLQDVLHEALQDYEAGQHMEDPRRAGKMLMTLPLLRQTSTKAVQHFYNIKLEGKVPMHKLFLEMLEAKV
Sequence of Nuclear receptor subfamily 1 group I member 3 (Homo sapiens) (Q14994 whole entry, looked up, the tested form may be a part): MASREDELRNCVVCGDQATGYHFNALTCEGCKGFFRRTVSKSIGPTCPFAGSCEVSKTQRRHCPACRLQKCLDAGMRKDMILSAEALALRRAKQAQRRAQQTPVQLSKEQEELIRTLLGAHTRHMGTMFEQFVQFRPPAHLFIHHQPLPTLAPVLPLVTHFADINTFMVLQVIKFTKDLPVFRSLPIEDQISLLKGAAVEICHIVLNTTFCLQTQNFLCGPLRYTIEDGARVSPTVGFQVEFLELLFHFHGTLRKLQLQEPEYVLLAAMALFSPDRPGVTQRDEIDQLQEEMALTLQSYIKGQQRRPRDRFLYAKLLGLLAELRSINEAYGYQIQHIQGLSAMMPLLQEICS

`Clc1cccc(Cl)c1`: the outcome in experiment [1], in experiment [2], in experiment [3], in [4], in experiment [5] and in experiment [6] was inactive. In addition, the compound was classed as inactive in [7], in experiment [8], in experiment [9], in experiment [10], in [11] and in experiment [12]. The call in experiment [13], in [14] and in experiment [15] was inactive.
In the case of `NNCCO`, the AC50 in [1] was 25.4 µM (active). Also, the call in experiment [2], in experiment [3], in experiment [4], in experiment [5], in experiment [6] and in [7] was inactive. Besides, the result in experiment [8], in experiment [9], in experiment [10], in experiment [11], in [12] and in [14] was inactive. In addition, the outcome in experiment [16] was inactive.
For `O=[N+]([O-])c1ccc(Cl)c([N+](=O)[O-])c1`, the call in experiment [1], in experiment [2], in experiment [3], in [4], in [6] and in [7] was inactive. Also, the call in experiment [8], in experiment [10], in experiment [11], in experiment [12] and in experiment [15] was inactive. Moreover, the AC50 in experiment [5] is 5.93 µM (active); in experiment [9], 3.71 µM (active).
Take `CC(C)C(C)(N)C#N` (configuration not stated): the result in experiment [1], in experiment [2], in experiment [3], in [4], in experiment [5] and in [6] was inactive. In addition, the result in experiment [7], in [8], in experiment [9], in [10], in [11] and in [12] was inactive. For the same compound, the compound was called inactive in experiment [15] and in experiment [16].
Take `CC1CC(=O)O1` (configuration not stated): the compound was classed as inactive in experiment [1], in experiment [2], in experiment [3], in [4], in experiment [5] and in [6]. The call in experiment [7], in [8], in [9], in experiment [10] and in [11] was inactive.
Take `O=S(=O)(F)C(F)(F)C(F)(F)C(F)(F)C(F)(F)F`: the compound was classed as inactive in [1], in experiment [2], in [3], in [4], in [5] and in [6]. Also, the compound was called inactive in experiment [7], in [8], in experiment [9], in experiment [10], in [11] and in experiment [13]. Besides, the result in [14] and in [16] was inactive.
`CCOC(=O)CCN(SN(C)C(=O)Oc1cccc2c1OC(C)(C)C2)C(C)C`: the outcome in experiment [1], in experiment [2], in experiment [3], in [5], in experiment [6] and in [7] was inactive. Moreover, the compound was classed as inactive in [8], in experiment [9], in experiment [17], in experiment [18], in experiment [19] and in experiment [11]. The compound was called inactive in experiment [16]. Moreover, the AC50 in experiment [4] is 100 µM (active).
In the case of `Clc1cccc(Cl)c1Cl`, the outcome in experiment [1], in experiment [2], in [3], in experiment [4], in [5] and in experiment [6] was inactive. For the same compound, the compound was called inactive in experiment [7], in experiment [8], in experiment [9], in experiment [10], in experiment [19] and in experiment [11]. For the same compound, in experiment [14], the result was inactive.
Take `C=CCOC(N)=O`: the result in [1], in experiment [2], in [3], in experiment [4], in experiment [5] and in experiment [6] was inactive. For the same compound, the compound was classed as inactive in experiment [7], in experiment [8], in experiment [9], in experiment [10], in experiment [11] and in [13]. The outcome in [15] and in experiment [16] was inactive.

The AC50 is the midpoint of the concentration-response curve, whichever way the signal moves.

Values taken from PubChem BioAssay (EPA / NIEHS).
